Columns and labels:
[1] = biological target: Protein kinase C gamma type (Homo sapiens) (UniProt P05129); details: at 1 µM;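 also: each value is an averaged percent inhibition of the enzyme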
[2] = biological target: T1, Protein kinase C iota type (Homo sapiens) (UniProt P41743); details: at 0.1 µM
T1 sequence (whole entry): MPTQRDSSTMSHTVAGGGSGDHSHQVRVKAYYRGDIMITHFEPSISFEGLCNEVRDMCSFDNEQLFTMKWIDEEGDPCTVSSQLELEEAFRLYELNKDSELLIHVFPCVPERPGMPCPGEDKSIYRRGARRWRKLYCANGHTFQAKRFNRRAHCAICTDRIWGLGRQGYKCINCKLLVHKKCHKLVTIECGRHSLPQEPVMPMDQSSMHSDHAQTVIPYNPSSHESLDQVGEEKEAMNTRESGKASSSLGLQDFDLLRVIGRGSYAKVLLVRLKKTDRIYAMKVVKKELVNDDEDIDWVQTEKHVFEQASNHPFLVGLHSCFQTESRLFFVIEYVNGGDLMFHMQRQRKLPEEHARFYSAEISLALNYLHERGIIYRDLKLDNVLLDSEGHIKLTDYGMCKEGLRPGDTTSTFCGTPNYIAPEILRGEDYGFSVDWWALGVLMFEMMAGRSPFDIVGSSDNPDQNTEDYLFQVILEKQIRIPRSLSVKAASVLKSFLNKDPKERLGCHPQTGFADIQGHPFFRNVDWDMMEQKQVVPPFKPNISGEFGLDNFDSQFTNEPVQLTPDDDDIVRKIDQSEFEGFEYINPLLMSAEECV

[3] = biological target: T1, Protein kinase C iota type (Homo sapiens); details: at 1 µM
[4] = biological target: Protein kinase C theta type (Homo sapiens) (UniProt Q04759); details: at 0.1 µM
Chain of Protein kinase C theta type (Homo sapiens) (Q04759 whole entry, looked up): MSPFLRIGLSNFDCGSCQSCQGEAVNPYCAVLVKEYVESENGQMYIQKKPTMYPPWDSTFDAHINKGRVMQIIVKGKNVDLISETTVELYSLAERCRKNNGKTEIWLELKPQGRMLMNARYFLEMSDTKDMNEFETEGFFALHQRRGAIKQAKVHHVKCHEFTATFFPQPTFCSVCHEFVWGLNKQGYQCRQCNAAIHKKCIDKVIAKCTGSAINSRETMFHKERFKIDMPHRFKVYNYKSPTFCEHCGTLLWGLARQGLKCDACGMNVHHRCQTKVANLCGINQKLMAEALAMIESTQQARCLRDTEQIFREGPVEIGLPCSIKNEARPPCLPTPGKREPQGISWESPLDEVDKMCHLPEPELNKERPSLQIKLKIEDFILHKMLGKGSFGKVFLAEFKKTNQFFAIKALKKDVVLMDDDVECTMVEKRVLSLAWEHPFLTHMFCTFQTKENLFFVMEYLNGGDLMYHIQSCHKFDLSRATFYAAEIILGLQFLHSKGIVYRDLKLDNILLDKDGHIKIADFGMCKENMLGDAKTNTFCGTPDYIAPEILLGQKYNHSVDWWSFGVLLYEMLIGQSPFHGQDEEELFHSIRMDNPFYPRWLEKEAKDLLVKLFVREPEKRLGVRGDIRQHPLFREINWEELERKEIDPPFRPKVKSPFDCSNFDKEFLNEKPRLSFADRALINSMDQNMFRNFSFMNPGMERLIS

[5] = biological target: Protein kinase C theta type (Homo sapiens) (UniProt Q04759); details: at 1 µM
[6] = biological target: Protein kinase C beta type (Homo sapiens) (UniProt P05771); details: at 0.1 µM
Chain of Protein kinase C beta type (Homo sapiens) (P05771 2-671 limits assumed): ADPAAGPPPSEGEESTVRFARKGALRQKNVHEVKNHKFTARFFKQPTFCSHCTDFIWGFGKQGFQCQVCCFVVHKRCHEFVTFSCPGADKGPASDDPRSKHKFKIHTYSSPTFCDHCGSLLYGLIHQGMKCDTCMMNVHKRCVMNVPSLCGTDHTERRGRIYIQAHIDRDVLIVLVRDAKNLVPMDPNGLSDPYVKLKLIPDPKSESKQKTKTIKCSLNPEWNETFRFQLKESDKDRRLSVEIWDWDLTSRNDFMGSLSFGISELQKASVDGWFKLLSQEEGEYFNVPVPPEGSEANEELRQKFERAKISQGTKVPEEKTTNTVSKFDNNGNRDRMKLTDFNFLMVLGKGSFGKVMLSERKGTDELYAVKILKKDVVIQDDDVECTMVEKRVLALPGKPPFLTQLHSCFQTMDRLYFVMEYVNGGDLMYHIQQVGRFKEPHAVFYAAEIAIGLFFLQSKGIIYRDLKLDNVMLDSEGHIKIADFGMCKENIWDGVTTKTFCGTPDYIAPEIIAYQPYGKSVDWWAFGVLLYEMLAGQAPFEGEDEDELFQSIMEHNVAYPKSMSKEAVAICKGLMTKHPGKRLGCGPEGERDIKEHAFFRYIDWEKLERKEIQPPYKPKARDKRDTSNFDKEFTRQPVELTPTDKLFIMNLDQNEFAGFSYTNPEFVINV

[7] = biological target: Protein kinase C beta type (Homo sapiens) (UniProt P05771); details: at 1 µM
[8] = biological target: T2, Serine/threonine-protein kinase D1 (Homo sapiens) (UniProt Q15139); details: at 0.1 µM
T2 sequence (whole entry): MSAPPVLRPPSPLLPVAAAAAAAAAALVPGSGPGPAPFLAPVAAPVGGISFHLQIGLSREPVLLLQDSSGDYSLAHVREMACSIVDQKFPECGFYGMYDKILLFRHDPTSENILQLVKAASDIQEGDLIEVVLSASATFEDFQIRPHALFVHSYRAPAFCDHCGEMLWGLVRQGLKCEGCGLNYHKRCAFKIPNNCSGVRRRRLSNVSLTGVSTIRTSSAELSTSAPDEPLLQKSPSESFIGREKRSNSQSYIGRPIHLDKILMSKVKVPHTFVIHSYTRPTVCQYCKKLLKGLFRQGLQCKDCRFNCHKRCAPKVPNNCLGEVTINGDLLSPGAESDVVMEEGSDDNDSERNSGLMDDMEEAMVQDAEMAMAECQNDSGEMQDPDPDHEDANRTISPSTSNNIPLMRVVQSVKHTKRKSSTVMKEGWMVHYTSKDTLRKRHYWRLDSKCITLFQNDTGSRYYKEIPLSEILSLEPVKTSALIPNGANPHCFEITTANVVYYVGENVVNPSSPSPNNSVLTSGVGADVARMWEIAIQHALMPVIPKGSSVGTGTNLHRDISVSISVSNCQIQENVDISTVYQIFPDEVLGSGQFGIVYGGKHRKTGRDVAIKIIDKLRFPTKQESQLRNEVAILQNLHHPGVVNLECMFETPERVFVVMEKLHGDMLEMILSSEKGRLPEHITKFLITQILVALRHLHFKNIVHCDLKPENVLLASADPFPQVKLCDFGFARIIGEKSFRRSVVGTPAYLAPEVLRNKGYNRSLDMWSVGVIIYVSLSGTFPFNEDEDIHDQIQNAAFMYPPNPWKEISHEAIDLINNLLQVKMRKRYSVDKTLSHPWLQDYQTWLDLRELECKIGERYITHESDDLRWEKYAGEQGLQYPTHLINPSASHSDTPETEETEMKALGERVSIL

[9] = biological target: T2, Serine/threonine-protein kinase D1 (Homo sapiens); details: at 1 µM
[10] = biological target: T3, Serine/threonine-protein kinase D2 (Homo sapiens) (UniProt Q9BZL6); details: at 0.1 µM;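 also: reported percent inhibition values are means, part of the GSK PKIS kinase panel screen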
T3 sequence (whole entry): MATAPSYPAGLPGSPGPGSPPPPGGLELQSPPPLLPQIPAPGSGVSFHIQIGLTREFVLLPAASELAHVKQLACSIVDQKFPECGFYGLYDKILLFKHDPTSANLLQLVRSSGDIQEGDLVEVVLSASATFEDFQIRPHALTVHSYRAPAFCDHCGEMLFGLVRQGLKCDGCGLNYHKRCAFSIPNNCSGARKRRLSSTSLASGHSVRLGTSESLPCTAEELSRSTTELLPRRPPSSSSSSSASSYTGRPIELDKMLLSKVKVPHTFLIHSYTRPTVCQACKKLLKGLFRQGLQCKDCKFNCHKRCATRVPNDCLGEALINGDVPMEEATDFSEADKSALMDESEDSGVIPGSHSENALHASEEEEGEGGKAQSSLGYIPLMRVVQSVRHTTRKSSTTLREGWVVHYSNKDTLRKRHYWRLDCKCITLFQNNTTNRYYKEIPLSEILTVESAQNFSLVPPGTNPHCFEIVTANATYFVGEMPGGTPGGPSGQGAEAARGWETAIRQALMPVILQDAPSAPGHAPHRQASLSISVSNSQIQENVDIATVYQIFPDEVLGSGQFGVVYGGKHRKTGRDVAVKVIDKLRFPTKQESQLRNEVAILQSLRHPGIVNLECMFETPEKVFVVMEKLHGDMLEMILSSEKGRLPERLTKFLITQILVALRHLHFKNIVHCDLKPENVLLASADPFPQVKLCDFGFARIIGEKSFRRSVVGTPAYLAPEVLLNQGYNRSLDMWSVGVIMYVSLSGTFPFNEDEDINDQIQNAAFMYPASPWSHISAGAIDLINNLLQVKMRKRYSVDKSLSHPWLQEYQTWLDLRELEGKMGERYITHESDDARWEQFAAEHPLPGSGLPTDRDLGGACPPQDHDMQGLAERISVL

Compound NC(=O)c1sc(-n2cnc3ccc(C(F)(F)F)cc32)cc1OCc1ccccc1Br has an inhibition [1] of 3.75%, an inhibition [2] of 0.8% and an inhibition [3] of 0.82%. The inhibition [4] was 1.63%, the inhibition [5] was 2.57% and the inhibition [6] was 1.28%. The inhibition [7] was 1.31%, the inhibition [8] was 2.72% and the inhibition [9] was 3.86%. It also gave an inhibition [10] of 3.59%.
CC(C)(CO)CNC(=O)c1ccc2c(c1)/C(=N/Nc1ccc(S(N)(=O)=O)cc1)C(=O)N2 gave an inhibition [1] of 3.43%, an inhibition [2] of -0.53% and an inhibition [3] of -0.82%. The inhibition [4] was 0.56%, the inhibition [5] was 0.9% and the inhibition [6] was 0.36%. It also gave an inhibition [7] of 1.12%, an inhibition [8] of 0.49% and an inhibition [9] of 13.9%. For the same compound, the inhibition [10] was 0.9%.
Fc1ccc(-c2cc(-c3c[nH]nc3-c3ccccn3)ccn2)cc1 showed an inhibition [1] of 1.87%, an inhibition [2] of 2.53% and an inhibition [3] of 0.58%. The inhibition [4] was 3.15%, the inhibition [5] was 5.06% and the inhibition [6] was 1.48%. The inhibition [7] was 1.07%, the inhibition [8] was 4.79% and the inhibition [9] was 26.9%. It also gave an inhibition [10] of 6.43%.
CN1CCC(n2cnc(-c3ccc(F)cc3)c2-c2ccnc(Nc3ccccc3)n2)CC1 showed an inhibition [1] of 33.8%, an inhibition [2] of 1.53% and an inhibition [3] of 1.32%. The inhibition [4] was 1.16%, the inhibition [5] was 4.03% and the inhibition [6] was 27.4%. The inhibition [7] was 66.5%, the inhibition [8] was 5.32% and the inhibition [9] was 39.6%. The inhibition [10] was 7.44%.
Compound COc1ccc(-c2cc(-c3c[nH]nc3-c3ccccn3)ccn2)cc1 has an inhibition [1] of 1.71%, an inhibition [2] of 1.68% and an inhibition [3] of 0.87%. For the same compound, the inhibition [4] was 2.82%, the inhibition [5] was 5.05% and the inhibition [6] was 0.62%. For the same compound, the inhibition [7] was 1.96%, the inhibition [8] was 8.14% and the inhibition [9] was 37.8%. It also gave an inhibition [10] of 9.14%.
In the case of c1ccc(COc2ccc(Nc3ncnc4ccc(-c5ccco5)cc34)cc2)cc1, the inhibition [1] was 0.84%, the inhibition [2] was -1.29% and the inhibition [3] was -0.86%. The inhibition [4] was -2.6%, the inhibition [5] was -0.62% and the inhibition [6] was 0.49%. For the same compound, the inhibition [7] was 0.58%, the inhibition [8] was 1.25% and the inhibition [9] was 0.71%. It also gave an inhibition [10] of 3.12%.
For Cc1ccc(O)cc1Nc1ccnc2cc(-c3ccccn3)ccc12, the inhibition [1] was 4.48%, the inhibition [2] was 2.29% and the inhibition [3] was 4.56%. The inhibition [4] was 2.6%, the inhibition [5] was 1.93% and the inhibition [6] was 1.13%. For the same compound, the inhibition [7] was 1.55%, the inhibition [8] was 5.06% and the inhibition [9] was 28.9%. For the same compound, the inhibition [10] was 6.27%.
In the case of COc1cc(N2CCN(C(C)C)CC2)ccc1Nc1nc(Nc2ccc(F)cc2C(N)=O)c2cc[nH]c2n1, the inhibition [1] was 15.7%, the inhibition [2] was -0.5% and the inhibition [3] was 0.42%. The inhibition [4] was 2.56%, the inhibition [5] was 4.69% and the inhibition [6] was 1.59%. The inhibition [7] was 5.72%, the inhibition [8] was 61.7% and the inhibition [9] was 84.3%. It also gave an inhibition [10] of 59.9%.
For COc1cc2c(cc1Nc1nc(Nc3ccsc3C(N)=O)c3cc[nH]c3n1)N(C(=O)CN(C)C)CCC2(C)C, the inhibition [1] was 44%, the inhibition [2] was 2.68% and the inhibition [3] was 5.01%. The inhibition [4] was 4.59%, the inhibition [5] was 16.2% and the inhibition [6] was 3.45%. It also gave an inhibition [7] of 15%, an inhibition [8] of 11.2% and an inhibition [9] of 58.5%. For the same compound, the inhibition [10] was 17.5%.
COc1cc(Nc2nccc(Nc3ccc4c(C)n[nH]c4c3)n2)cc(OC)c1OC gave an inhibition [1] of 5.39%, an inhibition [2] of 1.08% and an inhibition [3] of 3.92%. The inhibition [4] was 1.17%, the inhibition [5] was -0.29% and the inhibition [6] was 2.72%. For the same compound, the inhibition [7] was 6.67%, the inhibition [8] was 2.61% and the inhibition [9] was 2.11%. It also gave an inhibition [10] of 1.03%.
Nc1nc(-c2ccc(F)cc2)c(-c2ccc3ncccc3n2)s1 gave an inhibition [1] of 4.5%, an inhibition [2] of 2.17% and an inhibition [3] of 1.59%. For the same compound, the inhibition [4] was 1.69%, the inhibition [5] was 3.74% and the inhibition [6] was 1.11%. The inhibition [7] was 3.48%, the inhibition [8] was 8% and the inhibition [9] was 45%. For the same compound, the inhibition [10] was 8.22%.
In the case of Cc1ccc2c(-c3ccnc(Nc4ccccc4)n3)c(-c3ccc(F)cc3)nn2n1, the inhibition [1] was 2.17%, the inhibition [2] was 1.43% and the inhibition [3] was 3.68%. It also gave an inhibition [4] of 1.21%, an inhibition [5] of 1.16% and an inhibition [6] of 1.79%. For the same compound, the inhibition [7] was 12.3%, the inhibition [8] was 10.1% and the inhibition [9] was 70.6%. The inhibition [10] was 24.6%.
Compound Cc1cccc2c1NC(=O)/C2=N\Nc1ccc(S(N)(=O)=O)cc1 has an inhibition [1] of -2.77%, an inhibition [2] of 1.18% and an inhibition [3] of 2.53%. The inhibition [4] was 0.85%, the inhibition [5] was 0.4% and the inhibition [6] was 2.86%. The inhibition [7] was 0.46%, the inhibition [8] was 2.89% and the inhibition [9] was 4.31%. It also gave an inhibition [10] of 2.72%.
Fc1cccc(COc2ccc(Nc3ncnc4sc(-c5ccco5)cc34)cc2Cl)c1 gave an inhibition [1] of 1.6%, an inhibition [2] of 2.45% and an inhibition [3] of 2.35%. It also gave an inhibition [4] of 2%, an inhibition [5] of 2.39% and an inhibition [6] of 1%. It also gave an inhibition [7] of 1.15%, an inhibition [8] of 5.24% and an inhibition [9] of 6.44%. It also gave an inhibition [10] of 4.13%.
With Fc1ccc(-c2nn3ncccc3c2-c2ccnc(Nc3ccc4c(c3)OCCO4)n2)cc1 the inhibition [1] was 7.86%, the inhibition [2] was 0.67% and the inhibition [3] was 3.27%. The inhibition [4] was 1.22%, the inhibition [5] was 3.8% and the inhibition [6] was 3.86%. The inhibition [7] was 20.1%, the inhibition [8] was 4.89% and the inhibition [9] was 36.5%. It also gave an inhibition [10] of 8.87%.
Compound CNC(=O)c1cc(-c2ccc(F)cc2)cc(-c2ccc(S(=O)(=O)N3CCCC3)cc2)c1N has an inhibition [1] of 2.53%, an inhibition [2] of 1.11% and an inhibition [3] of 1.04%. The inhibition [4] was 0.84%, the inhibition [5] was 1.4% and the inhibition [6] was -0.56%. The inhibition [7] was 1.04%, the inhibition [8] was 3.87% and the inhibition [9] was 4.98%. The inhibition [10] was 2.4%.
For CCn1cc(-c2ccnc3[nH]ccc23)c(-c2cccc(NC(=O)Nc3ccc(OCc4ccccc4)cc3)c2)n1, the inhibition [1] was 2.68%, the inhibition [2] was -0.3% and the inhibition [3] was 0.28%. The inhibition [4] was 0.93%, the inhibition [5] was 1.88% and the inhibition [6] was 0.47%. The inhibition [7] was 1.93%, the inhibition [8] was 2.3% and the inhibition [9] was 5.37%. For the same compound, the inhibition [10] was 18.8%.

— ChEMBL document CHEMBL1961873, “Compounds: GSK PKIS; Assays: Nanosyn kinase panel” (2012)
